MITF primary: MITF inhibitors, primary screen, biochemical, AlphaScreen, human. AlphaScreen MITF homodimerization, bead proximity signal. inhibition, % at 2.6 µM. hit rate 0.91% among 650,000. AID 1259374, 2018; in the data active = inhibition above about 50%;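 note: 0% = vehicle wells with protein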
GPR151 activ: activators of human GPR151, primary screen, cell-based, PathHunter beta-arrestin, luminescence; G-protein coupled receptor 151 (Homo sapiens), Q8TDV0; PathHunter beta-arrestin GPR151 cells; activation, % at 11.2 µM; hit rate 1% among 650,000; AID 1508602, 2020; in the data active = activation above about 4.9%;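 note: 0% = median of compound wells and 100% = cells with positive control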
Target sequence (Q8TDV0 whole entry, looked up): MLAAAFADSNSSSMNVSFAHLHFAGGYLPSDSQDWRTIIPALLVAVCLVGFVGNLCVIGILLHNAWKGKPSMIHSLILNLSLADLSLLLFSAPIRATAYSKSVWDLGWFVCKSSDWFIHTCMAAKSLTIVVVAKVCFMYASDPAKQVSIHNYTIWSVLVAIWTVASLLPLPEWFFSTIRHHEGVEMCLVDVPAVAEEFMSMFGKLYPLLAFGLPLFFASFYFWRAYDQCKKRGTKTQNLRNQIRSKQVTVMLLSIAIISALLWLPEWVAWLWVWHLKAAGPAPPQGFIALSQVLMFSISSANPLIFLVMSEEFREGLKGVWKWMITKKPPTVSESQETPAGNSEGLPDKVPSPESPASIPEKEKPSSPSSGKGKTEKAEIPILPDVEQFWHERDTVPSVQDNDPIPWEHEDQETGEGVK
TEAD-YAP block: TEAD-YAP interaction inhibition, primary screen, TEAD-YAP interaction inhibitor project, luminescence, HEK-TIYL cells. TEAD-Gal4/YAP UAS-luciferase luminescence. inhibition, % at 9.12 µM. hit rate 1.4% among 640,000. AID 1259422, 2018; in the data active = inhibition above about 32%;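 note: 0% = median of test compound wells and 100% = reference inhibitor wells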
FBW7 activator: FBW7 E3 ligase activators, primary screen, biochemical, AlphaScreen, human; F-box/WD repeat-containing protein 7 (Homo sapiens), Q969H0; AlphaScreen FBW7–phospho-cyclin E peptide binding, activator screen; normalized activity (activation), % at 26.1 µM; hit rate 0.13% among 650,000; AID 1259310, 2017; in the data active = normalized activity above about 1.9%;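 note: purified mutant Fbw7 with reduced substrate affinity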
* marks the source's active call; other numbers are inactive results; . = no result shown. Rows were chosen to be rich in hits. Some 3.4% of all compounds tested hit in one or more screens of this group.

SMILES | MITF primary | GPR151 activ | TEAD-YAP block | FBW7 activator
COc1ccc(CCNC(=O)c2csc(Nc3ccc(N4CCOCC4)cc3)n2)cc1 | 14.2 | 1.2 | 71.4* | 0.2
NNC(=O)/C(=C/c1cccs1)NC(=O)c1ccccc1Cl | 11.3 | -1.6 | 42.4* | 1.3
COCC(C)NC(=O)c1cc(-c2cccc(OC)c2)on1 (stereo not drawn) | -19.4 | -1.5 | -42.0 | 1.9*
COc1ccc(O)c(C2=Nc3ccccc3N=C(c3ccccc3)C2)c1 | 9.7 | 1.7 | -46.1 | 2.1*
Cc1ccc2nc(-c3ccc(N)cc3)oc2c1 | 4.2 | -5.7 | 66.3* | -0.3
CCN(CC)C(=O)Oc1ccc2c(c1C)O/C(=C\c1ccc(OC)cc1OC)C2=O | -0.3 | 2.9 | -4.8 | -0.1
CCN(c1cccc(C)c1)S(=O)(=O)c1ccc2[nH]cc(C(=O)NCc3ccc4c(c3)OCO4)c(=O)c2c1 | -1.7 | -0.6 | 3.5 | 0.1
COc1ccc(O)c(/C=N/NC(=O)c2cncc(Br)c2)c1 | -41.3 | -0.1 | 81.0* | -0.1
Cc1cccc(N(CC(=O)NCc2ccccc2)C(=O)CCC(=O)Nc2ccccn2)c1 | 7.6 | 0.0 | -14.1 | 1.9*
Oc1ccc(-c2cnc3c(N4CCOCC4)nccn23)cc1 | 45.4 | -1.1 | 79.5* | 0.5
Cc1nn(C)c(C)c1-c1nc(Nc2ccc(N3CCOCC3)cc2)c2ncn(Cc3ccc(C(F)(F)F)cc3)c2n1 | 1.9 | -0.5 | 15.5 | 0.0
COc1ccc(/C=C2/C(=O)NC(=O)N(Cc3ccco3)C2=O)cc1OC | 33.2 | 0.8 | 3.5 | -0.8
Cc1cc2nc(-c3ccc(N)cc3)oc2cc1C | 1.5 | -7.7 | 83.4* | -0.2
CN(C)S(=O)(=O)N1CCN(c2cc(-n3cccn3)ncn2)CC1 | 3.1 | -2.9 | -31.2 | -0.3
CSc1ccccc1NC(=O)CSc1nc2ccccc2s1 | -6.9 | 0.2 | -3.2 | 0.1
CCCn1cc(NC(=O)c2cc(-c3ccccc3OCc3ccccc3)no2)cn1 | 12.8 | 1.9 | 42.8* | 0.1
CCOc1ccc(C2C(C#N)=C(N)N(c3ccc(OC)cc3)C3=C2C(=O)CCC3)cc1 (stereo not drawn) | -1.5 | 0.0 | 50.2* | 0.0
Cc1nn2c(=O)/c(=C\c3ccccn3)sc2nc1=O | 70.1* | 0.8 | -2.0 | -0.1
COCc1cc(CN2CCCCC2)c(O)c2ncccc12 | 98.1* | 0.6 | 75.5* | -1.0
Cc1ccc2nc(Nc3nc(C)c(C)c(=O)[nH]3)nc(C)c2c1 | 3.8 | 0.1 | -31.9 | -0.1
c1ccc2sc(N3CCN(c4nc5cc6c(cc5s4)OCCO6)CC3)nc2c1 | 8.2 | 0.2 | 0.6 | 0.0
Cc1c(C2=CCN(S(=O)(=O)c3cccc([N+](=O)[O-])c3)CC2)c2ccccc2n1C | 15.6 | 0.7 | -11.1 | 0.1
O=[N+]([O-])c1ccc(Cl)cc1Sc1nc2ccccc2[nH]1 | 5.3 | 1.6 | -3.0 | 0.0
CCCCC1(CC(=O)Nc2ccc(F)cc2)C(=O)N(c2ccccc2)N(c2ccccc2)C1=O | -9.5 | -0.6 | 3.2 | 1.9*
CN(C)CCNC(=O)c1ccc(Sc2ccccc2Cl)c([N+](=O)[O-])c1 | -7.8 | -0.4 | -11.9 | 0.0
SMILES | MITF primary | GPR151 activ | TEAD-YAP block | FBW7 activator
COc1ccc(C(=O)Nc2ccc(-c3nc4ccccc4s3)c(O)c2)cc1[N+](=O)[O-] | 13.4 | -1.6 | -15.0 | 0.1
S=C(Nc1ccc2c(c1)OCO2)Nc1ccc2c(c1)OCO2 | 2.5 | -0.6 | -18.5 | 0.1
Cc1ccccc1C(=O)Nc1cc(-c2nc3cc(C(C)C)ccc3o2)ccc1Cl | 6.5 | 0.6 | 3.6 | 0.1
COc1ccccc1C1CN(CC(=O)NCCOC(C)C)Cc2ccccc2O1 (stereo not drawn) | -5.5 | -0.5 | -7.8 | -0.2
O=c1ccc(-c2cccs2)nn1C[C@H]1CCCN1S(=O)(=O)c1ccc(Cl)s1 | 0.0 | 0.5 | 3.2 | -0.1
Cc1ccc(S(=O)(=O)Nc2ccccc2C(=O)Nc2ccccc2)cc1 | 18.3 | -4.5 | -1.7 | 0.1
COCCNC(=O)CN(C)c1nn2c(=O)cc(C)nc2s1 | 11.5 | -0.7 | -3.0 | -0.1
CS/C(=C\[N+](=O)[O-])Nc1ccc(C(C)(C)C)cc1 | -13.7 | -0.8 | 54.6* | -0.1
COc1ccc(C(=O)NNC(=O)C(=O)Nc2cc(C)ccc2OC)cc1 | -3.3 | -0.7 | -16.4 | 0.0
Cc1cc(C2(O)C(=O)Nc3ccccc32)ccc1F (stereo not drawn) | 14.0 | -2.3 | -1.6 | -0.1
CCN(CC)c1ccc(/C=N/N2C(=O)c3ccccc3C2=O)cc1 | -2.2 | -0.3 | 9.2 | 0.0
COc1ccc(/C=C/C(=O)c2ccc(O)cc2)cc1 | -17.3 | -5.5 | 55.3* | -0.1
O=C(Nc1cc(C(F)(F)F)cc(C(F)(F)F)c1)c1ccc([N+](=O)[O-])o1 | -7.0 | -0.1 | 59.1* | -0.1
CCN(CC)c1ccc2cc(/C(N)=N/NC(C)=O)c(=O)oc2c1 | -5.6 | -1.1 | 41.3* | 0.2
COc1ccc(/C=C(/NC(=O)c2ccccc2Cl)C(=O)NC2CCS(=O)(=O)C2)cc1 (stereo not drawn) | -7.8 | -0.3 | -5.2 | -0.1
COc1cc(NC(=O)c2nn3c(c2Cl)NC(c2ccccc2)CC3C(F)(F)F)cc([N+](=O)[O-])c1 (stereo not drawn) | -9.0 | 0.6 | -10.4 | 0.0
COc1ccccc1NC(=O)COc1ccccc1C(=O)O | 0.1 | 2.2 | 2.8 | -0.2
CCOC(=O)c1ccc(NC(=O)c2cccc(S(=O)(=O)N(CC)CC)c2)cc1 | 4.7 | 1.0 | 43.4* | 0.2
COc1cc(Br)cc(/C=N/NC(=O)c2ccccc2)c1O | 8.6 | -0.9 | 71.5* | -0.2
CC(C)Oc1ccc(/C=N/NC(=O)C(=O)NC2CCCCC2)cc1 | -8.7 | 1.4 | -5.7 | 0.0
CCc1ccc2oc(-c3ccccc3)cc(=NCC(=O)O)c2c1 | 14.3 | -3.2 | 32.2* | -0.1
COc1ccc(/C=C2\SC(=Nc3cccc(O)c3)NC2=O)cc1OC | 3.3 | 0.6 | 43.4* | -0.5
COCCCNC(=O)/C(C#N)=C/c1cn(Cc2ccc(F)cc2)c2ccccc12 | 11.5 | 1.6 | 44.5* | 1.8
CC[n+]1c(/C=C2\Sc3ccccc3N2CCO)ccc2cc(OC)ccc21 | 3.0 | 2.3 | 69.7* | -0.9
CCn1cc(CN2CCN(Cc3ccc(OC)c(C)c3C)C(CCO)C2)cn1 (stereo not drawn) | -3.7 | -0.2 | -9.0 | 0.0
SMILES | MITF primary | GPR151 activ | TEAD-YAP block | FBW7 activator
COc1ccc(CCNc2cc(-c3ccccc3)nc(N)n2)cc1 | 3.4 | 0.5 | 42.2* | 0.1
FC(F)(F)c1ccc(Cn2cnc3c(NC4CC4)nc(Nc4ccc(N5CCOCC5)cc4)nc32)cc1 | 6.9 | 1.6 | -7.1 | 0.1
CN1CC=C(/C=C/C2=Cc3ccccc3OC2)CC1 | -4.0 | -7.6 | 74.7* | -0.1
COc1cccc(C2=CC(c3ccc(OC)cc3OC)n3ncnc3N2)c1 (stereo not drawn) | 3.0 | -1.1 | 39.7* | -0.1
Cc1cc(C)nc(N2CCC(C(=O)Nc3ccc(Cl)c(Cl)c3)CC2)n1 | 7.2 | 0.1 | 3.7 | 0.0
O=C(CCl)NCCOc1ccc(Cl)cc1Cl | 9.4 | -0.6 | 41.4* | 0.1
CCOC(=O)c1cc(S(=O)(=O)Nc2cc(C)ccc2C)cn1C | 9.1 | 0.6 | -3.6 | 0.2
COc1ccc(OC)c(Nc2cc(C)nc3nc(C)nn23)c1 | 1.6 | 0.0 | 34.5* | 0.2
